# Measurements taken from the supplement of paper PMC9135407.
# Where “and” joins values, the source holds several entries; their conditions need not be identical. Identical values can stand only once. Counter-ions that a name gives are not always drawn. Hit rate of the full screen: of about 5,800 compounds, about 620 (11%) showed activity. The sample as a whole holds a higher share of actives than the screen did. Values without a mark were called inactive.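 The calls were made as follows: active = score above a cut-off or among the top three wells of a plate; in these data no inactive exceeds 0.85.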
# Tested on: primary human hepatic stellate cells (donor 1)
# Experiment: scaled lipid accumulation score (0 = DMSO-like, 1 = nortriptyline-like); higher = stronger HSC inactivation (lipid re-accumulation), active = hit call of the paper
# Conditions: 48 h
# Experimental: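 Primary lipid accumulation screen in primary human hepatic stellate cell myofibroblasts (donor 1, passage 8) in 384-well plates. 100 nL of library compound was pin-transferred into 30 µL medium in duplicate, and cells were treated for 48 h. The 'Scaled' score combines distance from plate baseline, toxicity and reproducibility penalties, and is normalised to nortriptyline (positive) and DMSO (negative) controls on each plate. A hit is defined as scaled >0.85 or among the top 3 wells per plate.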
# [1] = library stock concentration: 1 mM
# [2] = library stock concentration: 10 mM
# [3] = library stock concentration: 80 uM
# [4] = library stock concentration: 400 uM
# [5] = library stock concentration: 2 mM
# [6] = library stock concentration: 3.33 mM
smiles,measurement,setting,value
"C=C1CCC(O)C/C1=C\C=C1\CCCC2(C)C1CCC2C(C)CCC(O)C(C)(C)O (stereo not drawn) [24,25-Dihydroxyvitamin D3]",scaled lipid accumulation score,[1],0.016
O=C(O)CCC/C=C\C[C@H]1C(=O)C[C@@H](O)[C@@H]1/C=C/[C@@H](O)COc1ccccc1 [16-phenoxy tetranor Prostaglandin E2],scaled lipid accumulation score,[1],≤ 0
CCCCCCCCCCCCCCCCCCCCCCCC(=O)NCCS(=O)(=O)O [N-Lignoceroyl Taurine],scaled lipid accumulation score,[1],0.009
CCCCCC(O)C=CC1C(O)CC(O)C1CC=CCCCC(=O)O (stereo not drawn) [8-epi-Prostaglandin F2a],scaled lipid accumulation score,[1],≤ -0.021
O=C(Cc1ccccc1)Nc1nc2ccc(Cl)cc2c2nc(-c3ccco3)nn12,scaled lipid accumulation score,[2],0.596
CC(C)NC[C@@H](C(=O)N1CCN(c2ncnc3c2[C@H](C)C[C@H]3O)CC1)c1ccc(Cl)cc1 [listing 1 of 2 here],scaled lipid accumulation score,[3],≤ -0.016
same,scaled lipid accumulation score,[4],≤ -0.016
same,scaled lipid accumulation score,[5],0.083
same,scaled lipid accumulation score,[6],0.174
same,scaled lipid accumulation score,[2],0.257
CC(C)NC[C@@H](C(=O)N1CCN(c2ncnc3c2[C@H](C)C[C@H]3O)CC1)c1ccc(Cl)cc1 [listing 2 of 2 here],scaled lipid accumulation score,[2],0.881 (active)
"CCCCCCCC/C=C\CCCCCCCC(=O)OCC(CO)OC(=O)CCCCCCC/C=C\CCCCCCCC (stereo not drawn) [1,2-Dioleoyl-glycerol (18:1)]",scaled lipid accumulation score,[1],0.004
COc1cc(N2CCC(C(N)=O)CC2)ccc1Nc1nc(N)c(Cl)c(Nc2ccccc2S(=O)(=O)C(C)C)n1,scaled lipid accumulation score,[3],≤ 0
same,scaled lipid accumulation score,[4],≤ 0
same,scaled lipid accumulation score,[5],0.025
same,scaled lipid accumulation score,[2],0.537
O=C(O)CCCCCCC1C(=O)NC(=O)N1CCC(O)C1CCCCC1 (stereo not drawn),scaled lipid accumulation score,[1],≤ 0
COc1cc(OC)c(C(=O)CCCCN2CCC3(CC2)NC(=O)NC3=O)cc1NS(=O)(=O)c1ccc(C(F)(F)F)cc1.Cl,scaled lipid accumulation score,[2],0.941 (active)
O=C(O)CN(CC(=O)O)Cc1cc2c(cc1O)Oc1cc(O)c(CN(CC(=O)O)CC(=O)O)cc1C21OC(=O)c2ccccc21 [Calcein],scaled lipid accumulation score,[2],0.169
COc1ccc2c(c1)c(CC(=O)Oc1ccc(-c3cc(=S)ss3)cc1)c(C)n2C(=O)c1ccc(Cl)cc1,scaled lipid accumulation score,[1],≤ 0
COC(=O)[C@H](Cc1ccccc1)NC(=O)/C=C/c1ccc(O)cc1,scaled lipid accumulation score,[1],0.011
C[C@H](NC(=O)CCc1nc2ccccc2c(=O)[nH]1)c1ccccc1,scaled lipid accumulation score,[6],≤ -0.009
same,scaled lipid accumulation score,[2],≤ 0
"CCCCCC#CCC#CCC#CCCCCCCC(=O)O [8,11,14-Eicosatriynoic Acid]",scaled lipid accumulation score,[1],≤ 0
CC(C)C[C@H](NC(=O)[C@@H](COC(C)(C)C)NC(=O)[C@H](Cc1ccc(O)cc1)NC(=O)[C@H](CO)NC(=O)[C@H](Cc1c[nH]c2ccccc12)NC(=O)[C@H](Cc1cnc[nH]1)NC(=O)[C@@H]1CCC(=O)N1)C(=O)N[C@@H](CCCNC(=N)N)C(=O)N1CCC[C@H]1C(=O)NNC(N)=O [Goserelin acetate],scaled lipid accumulation score,library stock concentration: 1.6 mM,≤ -0.006
CC(C)C[C@H](NC(=O)[C@@H](COC(C)(C)C)NC(=O)[C@H](Cc1ccc(O)cc1)NC(=O)[C@H](CO)NC(=O)[C@H](Cc1c[nH]c2ccccc12)NC(=O)[C@H](Cc1cnc[nH]1)NC(=O)[C@@H]1CCC(=O)N1)C(=O)N[C@@H](CCCNC(=N)N)C(=O)N1CCC[C@H]1C(=O)NNC(N)=O,scaled lipid accumulation score,library stock concentration: 9.6 mM,0.046
"CCCCCCCC(=O)OC[C@H](CO)OC(=O)CCCCCCC [1,2-Dioctanoyl-SN-glycerol]",scaled lipid accumulation score,[1],≤ -0.021
"CCCCCCCC(=O)OC[C@H](CO)OC(=O)CCCCCCC [1,2-Dioctanoyl-sn-glycerol]",scaled lipid accumulation score,[1],0.009
Br.Br.CN(C)CCCc1cc(C(=O)Nc2ccc(-c3ccncc3)cc2)ccc1O,scaled lipid accumulation score,[2],1.13 (active)
COc1ccc(NC(=O)c2ccc(-c3ccc(-c4noc(C)n4)cc3C)cc2)cc1OCCN(C)C,scaled lipid accumulation score,[2],0.491
Cc1ccc(NC(=O)c2cccc(N(C)C)c2)cc1NC(=O)c1ccc(O)cc1,scaled lipid accumulation score,[2],≤ -0.004
CC(C)CCCC(C)N (stereo not drawn) [Octodrine],scaled lipid accumulation score,library stock concentration: 15.5 mM,0.024
CCC(CC)CC1(C(=O)Nc2ccccc2SC(=O)C(C)C)CCCCC1,scaled lipid accumulation score,[6],≤ 0
same,scaled lipid accumulation score,[2],≤ 0
Cc1nc(-c2ccc(C(F)(F)F)cc2)sc1C(=O)NCc1ccc(OC(C)(C)C(=O)O)cc1,scaled lipid accumulation score,[1],≤ 0
CN(C)CCC1(c2ccc(Cl)cc2)Cc2ccccc2C(=O)O1 (stereo not drawn),scaled lipid accumulation score,[2],0.575
CN(C)CCC=C1c2ccccc2COc2ccccc21 [Doxepin],scaled lipid accumulation score,[2],0.731
CN(C)CC/C=C1/c2ccccc2COc2ccc(CC(=O)O)cc21 [Olopatadine],scaled lipid accumulation score,library stock concentration: 5.9 mM,≤ -0.006
CN(C)CC/C=C1/c2ccccc2COc2ccc(CC(=O)O)cc21,scaled lipid accumulation score,[2],≤ 0
CN(C)CCC=C1c2ccccc2CCc2ccccc21 [Amitryptiline hydrochloride],scaled lipid accumulation score,,0.821
CN(C)CC/C=C1/c2ccccc2COc2ccccc21.Cl [Doxepin hydrochloride],scaled lipid accumulation score,library stock concentration: 6.3 mM,1.34 (active)
CN(C)CCC=C1c2ccccc2CCc2ccccc21 [Amitriptyline hydrochloride],scaled lipid accumulation score,library stock concentration: 6.4 mM,0.347
same,scaled lipid accumulation score,[2],0.6
CN(C)CCC=C1c2ccccc2CCc2ccccc21 [Annoyltin],scaled lipid accumulation score,[2],0.841
CN(C)CCC=C1c2ccccc2CCc2ccccc21.Cl [Amitriptyline HCl],scaled lipid accumulation score,[2],0.863 (active)
C(=C/CCN(C)C)(/c1c2cccc1)\c3c(cccc3)CC2.Cl [Amitriptyline hydrochloride],scaled lipid accumulation score,[2],1.11 (active)
CN(C)CC/C=C1/c2ccccc2COc2ccc(CC(=O)O)cc21 [Olopatadine HCl],scaled lipid accumulation score,[6],≤ 0
same,scaled lipid accumulation score,[2],≤ 0
CN(C)CCC=C1c2ccccc2COc2ccccc21 [Doxepin hydrochloride],scaled lipid accumulation score,,0.633
same,scaled lipid accumulation score,[2],0.495 and 0.707 and 0.72
CN(C)CCC=C1c2ccccc2CCc2ccccc21 [Amitriptyline HCl],scaled lipid accumulation score,[6],0.187
C[C@H]1[C@H](OC(=O)CCC(=O)O)O[C@@H]2O[C@@]3(C)CC[C@H]4[C@H](C)CC[C@@H]1[C@@]24OO3,scaled lipid accumulation score,[2],≤ 0
C[C@H]1[C@H](OC(=O)CCC(=O)O)O[C@@H]2O[C@@]3(C)CC[C@H]4[C@H](C)CC[C@@H]1[C@@]24OO3 [Artesunate],scaled lipid accumulation score,[6],0.009
same,scaled lipid accumulation score,library stock concentration: 5.2 mM,≤ 0
same,scaled lipid accumulation score,[2],≤ 0
C/C=C/C/C=C/CCC(=O)[C@H]1O[C@H]1C(N)=O [Cerulenin],scaled lipid accumulation score,[1],≤ 0
same,scaled lipid accumulation score,library stock concentration: 22.4 mM,0.518
CCCCCC(O)C=CC1C=CC(=O)C1CCCCCCC(=O)O (stereo not drawn) [8-iso Prostaglandin A1],scaled lipid accumulation score,[1],≤ 0
CCCCCC(O)C=CC1C=CC(=O)C1CCCCCCC(=O)O (stereo not drawn) [15-epi Prostaglandin A1],scaled lipid accumulation score,[1],≤ 0
N[C@@H](Cc1c[nH]cn1)C(=O)O [L-Histidine hydrochloride],scaled lipid accumulation score,[2],≤ -0.07
"COC1=CC(=O)C=C(OC)C1=O [2,6-dimethoxyquinone]",scaled lipid accumulation score,[2],0.299
"CC(C)NCC(O)c1ccc(O)c(O)c1 (single isomer, unassigned; (-)) [(-)-Isoproterenol hydrochloride]",scaled lipid accumulation score,,≤ 0
same,scaled lipid accumulation score,[2],≤ -0.055
CC[C@H]1C(=O)OC[C@@H]1Cc1cncn1C [Isopilocarpine nitrate],scaled lipid accumulation score,[2],≤ 0
COc1cccc(OC)c1OCCNCC1CSc2ccccc2O1 (stereo not drawn) [Benoxathian hydrochloride],scaled lipid accumulation score,[2],0.629
CCCn1ncc(-c2ccnc(NC3CC(C)(C)NC(C)(C)C3)n2)c1C,scaled lipid accumulation score,[2],0.86 (active)
CC1(C)CC(Nc2nccc(-c3cnn(-c4ccccc4)c3)n2)CC(C)(C)N1,scaled lipid accumulation score,[2],0.799 (active)
C[C@@H]1O[C@@H](O[C@H]2[C@H](Oc3cc(O)c(C(=O)CCc4ccc(O)cc4)c(O)c3)O[C@H](CO)[C@@H](O)[C@@H]2O)[C@H](O)[C@H](O)[C@H]1O [Naringin Dihydrochalcone],scaled lipid accumulation score,[6],≤ 0
same,scaled lipid accumulation score,[2],0.078
O=C(O)CCC/C=C\C[C@@H]1CO[C@H](C(F)(F)F)O[C@@H]1c1ccccc1O,scaled lipid accumulation score,[2],≤ 0
"CCCCCCCC/C=C\CCCCCCCC(=O)OC[C@H](CO)OC(=O)CCCCCCC/C=C\CCCCCCCC [1,2-Dioleoyl-sn-glycerol]",scaled lipid accumulation score,[1],≤ 0
CCN(CC)CCCC(C)Nc1c2ccc(Cl)cc2nc2ccc(OC)cc12 (stereo not drawn) [Quinacrine 2HCl],scaled lipid accumulation score,[6],0.307
same,scaled lipid accumulation score,[2],0.325
CCN(CC)CCCC(C)Nc1c2ccc(Cl)cc2nc2ccc(OC)cc12 (stereo not drawn) [Quinacrine 2HCl dihydrate],scaled lipid accumulation score,library stock concentration: 5 mM,0.876 (active)
CCN(CC)CCCC(C)Nc1nc(C)cc(Nc2ccc3nc(C)cc(N)c3c2)n1 (stereo not drawn),scaled lipid accumulation score,[6],≤ -0.009
same,scaled lipid accumulation score,[2],0.217 and 0.086
CCN(CC)CCCC(C)Nc1c2ccc(Cl)cc2nc2ccc(OC)cc12 (stereo not drawn) [Quinacrine dihydrochloride],scaled lipid accumulation score,[2],0.536
CCN(CC)CCCC(C)Nc1c2ccc(Cl)cc2nc2ccc(OC)cc12 (stereo not drawn) [Quinacrine dihydrochloride dihydrate],scaled lipid accumulation score,,0.288
CCN(CC)CCCC(C)Nc1c2ccc(Cl)cc2nc2ccc(OC)cc12 (stereo not drawn) [Quinacrine hydrochloride],scaled lipid accumulation score,[2],0.586
c1ccc(-c2[nH]ncc2-c2ccnc3ccccc23)nc1,scaled lipid accumulation score,[1],≤ 0
same,scaled lipid accumulation score,[2],≤ -0.001
CC1=C(/C=C/C(C)=C/C=C/C(C)=C/CO)C(C)(C)CCC1 [Retinol],scaled lipid accumulation score,library stock concentration: 7 mM,≤ 0
same,scaled lipid accumulation score,[2],≤ 0
